Of roughly 8,800 targets only a part is listed; those with a hit were picked by preference. About 0.5% of all pairs of compound and target were hits.
Legend:
Experiment in all cases: log2 fold change, soluble protein after heating vs DMSO (PISA); higher = thermal stabilisation; K562 lysate, 10 uM; active = over 0.2 and 3.5 SD of the protein, either way, in both replicates (recomputed)
[1] = compound: C1=CC=C(C=C1)[C@H](COC2=CC3=C(C=C2)NC(=O)N3)NC(=O)C4=CC=CN(C4=O)CC5=CC(=C(C=C5)F)F
In short: (§1)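 K562 pellets were dounce-homogenised in PBS pH 7.4 with 1 mM MgCl2, and the crude extract at 1 mg/mL protein was treated with 10 μM compound for 30 min. Aliquots were heated for 3 min across 48°C-58°C, pooled, and brought to 0.5% NP-40 at 4°C; soluble protein was the supernatant after 21,000xg for 90 min. Soluble protein was quantified by TMTpro 16plex LC-MS/MS with channel sums equalised, and reported as log2 fold change in thermal stability against DMSO controls, with values from duplicates.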

[2] = compound: CC1=C(SC2=C1C(=N[C@H](C3=NN=C(N32)C)CC(=O)N)C4=CC=C(C=C4)Cl)C
In short: as §1

[3] = compound: CC1=C2C(=CC=C1)N=C(N(C2=O)C3=CC=CC=C3C)CN4C=NC5=C(N=CN=C54)N
In short: as §1

[4] = compound: Cc1sc2c(c1C)C(c1ccc(Cl)cc1)=N[C@@H](CC(=O)OC(C)(C)C)c1nnc(C)n1-2
In short: as §1

[5] = compound: c1ccc([C@@H]2C[C@H]2NC2CCNCC2)cc1
In short: as §1

Measured: log2 fold change

MED10 (UniProt Q9BTT4)
Sequence of UniProt Q9BTT4 (Q9BTT4 whole entry, looked up): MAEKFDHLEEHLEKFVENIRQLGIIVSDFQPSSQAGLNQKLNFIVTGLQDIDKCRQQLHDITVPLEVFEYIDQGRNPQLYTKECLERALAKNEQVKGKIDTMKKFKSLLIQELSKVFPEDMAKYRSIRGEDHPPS
inactive: [1] 0.038 | [2] -0.033 | [3] -0.04 | [4] 0.015 | [5] -0.009

LZTR1 (UniProt Q8N653)
Sequence of UniProt Q8N653 (Q8N653 whole entry, looked up): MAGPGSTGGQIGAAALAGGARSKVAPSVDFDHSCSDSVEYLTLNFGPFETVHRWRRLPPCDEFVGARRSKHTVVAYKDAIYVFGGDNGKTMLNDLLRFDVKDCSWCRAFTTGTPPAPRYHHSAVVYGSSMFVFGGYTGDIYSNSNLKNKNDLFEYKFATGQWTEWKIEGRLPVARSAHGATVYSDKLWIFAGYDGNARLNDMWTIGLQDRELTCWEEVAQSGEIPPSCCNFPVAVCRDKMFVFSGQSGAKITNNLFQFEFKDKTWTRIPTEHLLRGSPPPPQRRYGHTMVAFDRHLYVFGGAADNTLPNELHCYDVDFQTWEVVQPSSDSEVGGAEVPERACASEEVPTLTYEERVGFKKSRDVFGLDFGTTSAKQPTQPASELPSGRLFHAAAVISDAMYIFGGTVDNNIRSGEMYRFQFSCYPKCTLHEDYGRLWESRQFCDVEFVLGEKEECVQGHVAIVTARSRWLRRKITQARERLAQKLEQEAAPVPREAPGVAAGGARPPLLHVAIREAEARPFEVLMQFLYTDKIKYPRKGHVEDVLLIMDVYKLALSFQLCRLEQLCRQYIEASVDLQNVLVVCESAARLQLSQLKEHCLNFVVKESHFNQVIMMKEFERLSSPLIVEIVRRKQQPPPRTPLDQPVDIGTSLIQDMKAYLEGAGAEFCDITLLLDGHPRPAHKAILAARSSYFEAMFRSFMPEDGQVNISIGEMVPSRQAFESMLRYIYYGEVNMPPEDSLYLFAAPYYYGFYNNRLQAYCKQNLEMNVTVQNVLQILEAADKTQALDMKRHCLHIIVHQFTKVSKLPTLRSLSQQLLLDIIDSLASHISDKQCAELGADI
inactive: [1] -0.237 | [2] 0.004 | [3] 0.005 | [4] -0.004 | [5] 0.036

LZTS1 (UniProt Q9Y250)
Sequence of UniProt Q9Y250 (Q9Y250 whole entry, looked up): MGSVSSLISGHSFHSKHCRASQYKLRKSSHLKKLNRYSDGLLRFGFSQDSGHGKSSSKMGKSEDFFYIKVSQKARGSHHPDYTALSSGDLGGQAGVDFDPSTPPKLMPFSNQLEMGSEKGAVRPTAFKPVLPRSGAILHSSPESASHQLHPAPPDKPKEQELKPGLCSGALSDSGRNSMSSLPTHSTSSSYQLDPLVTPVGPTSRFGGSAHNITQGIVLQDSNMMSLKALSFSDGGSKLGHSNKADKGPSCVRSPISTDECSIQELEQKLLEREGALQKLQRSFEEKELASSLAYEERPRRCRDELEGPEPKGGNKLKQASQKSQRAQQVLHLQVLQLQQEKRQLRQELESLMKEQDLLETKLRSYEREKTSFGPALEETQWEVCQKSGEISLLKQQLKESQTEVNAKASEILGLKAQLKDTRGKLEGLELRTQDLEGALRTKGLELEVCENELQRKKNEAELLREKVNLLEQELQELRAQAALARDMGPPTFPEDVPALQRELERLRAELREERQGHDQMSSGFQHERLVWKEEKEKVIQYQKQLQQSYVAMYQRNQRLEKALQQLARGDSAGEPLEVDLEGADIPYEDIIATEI
inactive: [1] -0.082 | [2] 0.049 | [3] 0.065 | [4] -0.628 | [5] 0.324

LARP4B (UniProt Q92615)
Sequence of UniProt Q92615 (Q92615 whole entry, looked up): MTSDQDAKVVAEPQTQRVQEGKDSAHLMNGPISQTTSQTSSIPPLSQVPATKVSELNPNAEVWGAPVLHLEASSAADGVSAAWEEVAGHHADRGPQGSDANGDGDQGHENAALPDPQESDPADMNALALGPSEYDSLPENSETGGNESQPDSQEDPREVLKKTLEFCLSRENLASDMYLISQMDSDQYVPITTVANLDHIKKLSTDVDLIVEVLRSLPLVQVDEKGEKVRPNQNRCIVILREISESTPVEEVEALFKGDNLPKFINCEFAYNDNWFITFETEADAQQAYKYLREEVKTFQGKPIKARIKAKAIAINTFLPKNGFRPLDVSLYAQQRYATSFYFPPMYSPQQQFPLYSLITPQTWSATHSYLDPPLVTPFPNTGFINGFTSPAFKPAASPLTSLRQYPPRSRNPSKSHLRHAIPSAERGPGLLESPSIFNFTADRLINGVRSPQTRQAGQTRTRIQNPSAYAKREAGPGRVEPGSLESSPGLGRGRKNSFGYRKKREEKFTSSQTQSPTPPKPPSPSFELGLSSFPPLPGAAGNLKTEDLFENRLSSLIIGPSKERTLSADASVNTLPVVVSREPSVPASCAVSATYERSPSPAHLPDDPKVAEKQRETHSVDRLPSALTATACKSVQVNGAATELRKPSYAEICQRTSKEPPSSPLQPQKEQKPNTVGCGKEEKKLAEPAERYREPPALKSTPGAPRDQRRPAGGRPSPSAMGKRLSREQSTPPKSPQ
inactive: [1] 0.031 | [2] -0.034 | [3] 0.002 | [4] 0.03 | [5] -0.037

MAPK14 isoform 2 (UniProt Q16539)
Sequence of UniProt Q16539 (Q16539 whole entry, looked up): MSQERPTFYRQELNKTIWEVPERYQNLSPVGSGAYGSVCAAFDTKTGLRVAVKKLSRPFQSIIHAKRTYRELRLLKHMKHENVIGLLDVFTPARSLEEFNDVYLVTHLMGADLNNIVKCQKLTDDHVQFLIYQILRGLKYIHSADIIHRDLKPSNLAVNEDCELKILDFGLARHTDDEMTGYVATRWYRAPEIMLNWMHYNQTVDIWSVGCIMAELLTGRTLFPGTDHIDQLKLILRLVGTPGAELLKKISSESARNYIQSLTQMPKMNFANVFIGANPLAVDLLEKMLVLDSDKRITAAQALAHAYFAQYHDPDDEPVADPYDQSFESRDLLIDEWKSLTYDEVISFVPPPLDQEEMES
inactive: [1] 0.008 | [2] -0.053 | [3] 0.014 | [4] -0.028 | [5] 0.154

MAP7D3 (UniProt Q8IWC1)
Sequence of UniProt Q8IWC1 (Q8IWC1 whole entry, looked up): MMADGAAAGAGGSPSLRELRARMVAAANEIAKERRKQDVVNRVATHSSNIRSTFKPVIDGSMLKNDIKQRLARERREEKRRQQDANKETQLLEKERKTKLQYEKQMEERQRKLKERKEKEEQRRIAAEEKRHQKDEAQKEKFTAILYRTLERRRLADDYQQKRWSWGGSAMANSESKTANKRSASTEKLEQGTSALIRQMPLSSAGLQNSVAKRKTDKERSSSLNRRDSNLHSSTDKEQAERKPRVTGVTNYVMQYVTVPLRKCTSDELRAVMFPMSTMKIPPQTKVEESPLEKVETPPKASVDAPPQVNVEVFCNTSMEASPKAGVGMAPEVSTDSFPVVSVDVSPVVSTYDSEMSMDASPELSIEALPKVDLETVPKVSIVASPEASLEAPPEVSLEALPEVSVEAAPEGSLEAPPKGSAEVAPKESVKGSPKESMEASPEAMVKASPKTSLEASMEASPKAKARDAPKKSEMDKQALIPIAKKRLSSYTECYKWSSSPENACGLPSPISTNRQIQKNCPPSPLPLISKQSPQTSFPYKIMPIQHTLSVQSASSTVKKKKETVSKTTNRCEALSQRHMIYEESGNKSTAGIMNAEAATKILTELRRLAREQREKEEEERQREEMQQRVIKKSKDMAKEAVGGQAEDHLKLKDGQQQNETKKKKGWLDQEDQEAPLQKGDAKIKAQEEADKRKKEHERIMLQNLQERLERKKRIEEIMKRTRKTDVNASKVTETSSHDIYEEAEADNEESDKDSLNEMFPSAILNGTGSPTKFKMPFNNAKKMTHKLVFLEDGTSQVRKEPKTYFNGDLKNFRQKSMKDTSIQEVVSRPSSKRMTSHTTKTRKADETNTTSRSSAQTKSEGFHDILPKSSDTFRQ
inactive: [1] 0.056 | [2] 0.057 | [3] -0.091 | [4] 0.015 | [5] -0.05

MAPK6 (UniProt Q16659)
Sequence of UniProt Q16659 (Q16659 whole entry, looked up): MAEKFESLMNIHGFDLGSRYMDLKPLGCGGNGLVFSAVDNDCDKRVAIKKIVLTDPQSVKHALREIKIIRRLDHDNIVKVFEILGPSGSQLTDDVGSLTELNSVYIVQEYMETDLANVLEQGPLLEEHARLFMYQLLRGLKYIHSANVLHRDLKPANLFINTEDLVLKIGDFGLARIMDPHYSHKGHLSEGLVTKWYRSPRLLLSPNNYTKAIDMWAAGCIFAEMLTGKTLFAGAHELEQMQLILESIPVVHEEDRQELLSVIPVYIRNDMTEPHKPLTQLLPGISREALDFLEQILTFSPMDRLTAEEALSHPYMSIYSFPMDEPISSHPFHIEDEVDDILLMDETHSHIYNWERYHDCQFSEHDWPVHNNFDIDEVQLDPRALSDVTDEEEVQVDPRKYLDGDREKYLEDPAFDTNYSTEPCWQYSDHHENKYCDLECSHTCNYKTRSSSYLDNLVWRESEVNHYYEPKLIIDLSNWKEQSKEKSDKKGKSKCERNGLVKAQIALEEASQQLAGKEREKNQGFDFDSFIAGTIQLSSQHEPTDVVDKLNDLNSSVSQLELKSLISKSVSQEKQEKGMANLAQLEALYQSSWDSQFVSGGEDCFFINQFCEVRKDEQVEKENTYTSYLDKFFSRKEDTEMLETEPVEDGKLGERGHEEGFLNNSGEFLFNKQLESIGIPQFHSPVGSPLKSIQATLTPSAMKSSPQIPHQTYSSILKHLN
inactive: [1] 0.062 | [2] -0.015 | [3] -0.016 | [4] -0.001 | [5] -0.037

LUC7L (UniProt Q9NQ29)
Sequence of UniProt Q9NQ29 (Q9NQ29 whole entry, looked up): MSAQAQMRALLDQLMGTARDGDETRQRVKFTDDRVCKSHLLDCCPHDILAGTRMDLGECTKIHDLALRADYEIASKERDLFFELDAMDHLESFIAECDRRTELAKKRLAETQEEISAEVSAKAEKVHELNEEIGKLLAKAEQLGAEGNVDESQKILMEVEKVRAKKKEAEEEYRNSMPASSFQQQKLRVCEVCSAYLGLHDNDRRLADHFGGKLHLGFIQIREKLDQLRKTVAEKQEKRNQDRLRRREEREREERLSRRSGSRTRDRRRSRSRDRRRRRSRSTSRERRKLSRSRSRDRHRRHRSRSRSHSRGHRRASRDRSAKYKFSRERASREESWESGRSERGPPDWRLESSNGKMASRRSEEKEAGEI
inactive: [1] 0.011 | [2] 0.013 | [3] 0.006 | [4] 0.003 | [5] 0.055

MRPL15 (UniProt Q9P015)
inactive: [1] -0.016 | [2] 0.04 | [3] 0.003 | [4] 0.04 | [5] -0.212

— the supplement of paper PMC10849652
